The values below come from PubChem BioAssay (NCATS).

Results filed as inconclusive are left out. A number with no mark means an inactive call. Activity calls are given as the source filed them. Calls follow the shape of the dose curve; as a rule, active = well fitted inhibition curve with a large enough effect; inconclusive = small, poorly fitted or top-dose-only effect; inactive = flat fitted curve, though single readings scatter.

One test deals with CRL-7250. As to the kind of experiment: Cytotoxic Profiling of Annotated Libraries Using Quantitative High-Throughput Screening (AID 1296008). Also: nearly all actives have a fitted effect of over 60% in size. The conditions noted are these: Five cell lines viability, CellTiter-Glo ATP luminescence, 48-72 h; max response: active compounds read low. Summed up: (§1)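 Cells exposed to compounds for 48 or 72 hr at 37 degrees Celsius. Viability read as ATP-coupled luminescence with CellTiter-Glo after 10 min at room temperature.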
On the technique in general: ATP-based viability assays read luminescence as a measure of living cells.

In a further test the test system is HEK293. The description is as above. The following applies: Five cell lines viability, CellTiter-Glo ATP luminescence, 48-72 h; max response: active compounds read low. Summed up:
as §1
% is scaled to controls: 0 for no effect and ±100 for the full control effect; potency is read from the fitted curve at half-maximal effect.

For the compound `CCOC(=O)c1ccc(NC(=O)CN2CCCCC2)cc1`, the max response in the test with CRL-7250 was -6.82%.

In the case of `CC(C)(C)c1nnc(NS(=O)(=O)c2ccccc2)s1`, in the test with CRL-7250, the max response was 4.99%. Moreover, the result in the test on HEK293 was inactive.

On to `O=C(CO)[C@@H](O)[C@H](O)[C@@H](O)CO`, for which the outcome in the test with CRL-7250 and in the test with HEK293 was inactive.

As to `CCN(CC)C(=O)C1CN2CCc3cc(OC)c(OC)cc3C2CC1OC(C)=O` (stereo not drawn), the max response in the test with CRL-7250 was -9.43%. Also, the compound was classed as inactive in the test with HEK293.

In the case of `C#Cc1ccc(-c2ccccc2F)cc1`, the max response with CRL-7250 was -10.3%; in the test with HEK293, -8.83%.

As to `CO[C@@H]1[C@@H](OC)[C@H](C)[C@@](O)(CC(=O)O)O[C@H]1[C@H](C)[C@H]1O[C@@]2(CC[C@@](C)([C@H]3CC[C@@](C)([C@@H]4O[C@@H]([C@H]5O[C@](C)(O)[C@H](C)C[C@@H]5C)C[C@@H]4OC4C[C@H](OC)[C@@H](OC)[C@H](C)O4)O3)O2)C[C@H](O)[C@H]1C` (stereo partly drawn), the values for the Potency in the test on CRL-7250 and in the test on HEK293 were 944 nM (active) and 237 nM (active), respectively.

Take `O=C1NC(=O)/C(=C/c2ccc3c(c2)OC(F)(F)O3)S1`: in the test on CRL-7250, the max response is 4.23%.

As for `O=C(O)CNC(=O)CNC(=O)CNC(=O)CSC(=O)c1ccccc1`, the max response in the test on CRL-7250 is -5.45%; in the test with HEK293, -4.78%.

For `CO[C@@]1(NC(=O)CSC[C@@H](N)C(=O)O)C(=O)N2C(C(=O)O)=C(CSc3nnnn3C)CS[C@@H]21`, in the test with CRL-7250, the max response was 1.25%. In addition, the compound was called inactive in the test with HEK293.

For the compound `CCCCC(=O)OCC(=O)[C@H]1[C@H](C)C[C@H]2[C@@H]3C[C@H](F)C4=CC(=O)C=C[C@]4(C)[C@@]3(F)[C@@H](O)C[C@@]21C`, the max response with CRL-7250 is -1.6%.

For `O=[N+]([O-])c1cncn1CCN1CCOCC1`, the compound was classed as inactive in the test with CRL-7250. Further, in the test with HEK293, the max response was 3.5%.

Consider `O=C(O)c1ccccc1Nc1cc(Cl)ccc1C(=O)O`, for which the max response in the test with CRL-7250 is 2.83%; in the test with HEK293, -2.68%.

Take `O=[N+]([O-])c1ccc(-c2nc(-c3ccc(F)cc3)c(-c3ccncc3)[nH]2)cc1`: the result with CRL-7250 was inactive.

Take `CC1(C)S[C@@H]2[C@H](NC(=O)C(c3ccccc3)S(=O)(=O)O)C(=O)N2[C@H]1C(=O)O` (stereo partly drawn): the max response was 1.53% in the test on CRL-7250 and -0.254% in the test on HEK293.

Turning to `CC(C)C(=O)OCc1cccc(OC(=O)[C@@H]2N3C(=O)[C@@H](NC(=O)Cc4ccccc4)[C@H]3SC2(C)C)c1`, the compound was classed as inactive in the test on CRL-7250 and in the test with HEK293.

Regarding `CC(=O)Nc1c(I)c(NC(C)=O)c(I)c(C(=O)O)c1I`, the max response in the test on CRL-7250 was 2.5%; in the test with HEK293, 2.17%.

As for `CC(C)NC(=O)c1ccc(C=O)cc1`, in the test with CRL-7250, the max response was -4.83%. The compound was called inactive in the test on HEK293.

With `CC(C)=CCNc1ncnc2c1ncn2[C@@H]1O[C@H](CO)[C@@H](O)[C@H]1O`, the Potency in the test on CRL-7250 was 1500 nM (active).

In the case of `O=C1Nc2ccccc2C1(c1ccc(O)cc1)c1ccc(O)cc1`, the Potency with CRL-7250 was 23700 nM (active).

As for `C[C@@H]1CCC[C@H](C)N1CCCC(O)(c1ccccc1)c1ccccn1` (stereo partly drawn), the values for the max response in the test on CRL-7250 and in the test with HEK293 were 3.63% and -3.44%, respectively.

For the compound `CCN(CC)CCN`, the max response was 3.12% in the test on CRL-7250 and 2.25% in the test with HEK293.

In the case of `C[C@H]1C[C@H](O)c2ccsc2S1(=O)=O`, the max response in the test on CRL-7250 was -0.46%; in the test with HEK293, 3.47%.

As to `COc1cc(/C=C/C(N)=O)cc(OC)c1OC`, the compound was called inactive in the test on CRL-7250 and in the test on HEK293.

In the case of `O=C(O)c1ccccc1S`, the max response in the test on CRL-7250 is -0.928%; in the test on HEK293, 0.0683%.

As to `CCc1cc2cc(OC)c(OC)cc2c(Cc2ccccc2)n1`, the result in the test on CRL-7250 was inactive.

`C[C@H]1C[C@@H]2[C@H]([C@@H](O)C[C@@]3(C)[C@H]2CC[C@]3(O)C(=O)CO)[C@@]2(C)C=CC(=O)C=C12`: the max response with CRL-7250 is -5.61%. Further, in the test on HEK293, the call was inactive.

Turning to `CCCc1ccc(OCC(=O)N2CCN(C(=O)COc3ccc(CCC)cc3OC)CC2)c(OC)c1`, the max response in the test on CRL-7250 was -1.28%.

For the compound `COC(=O)/C=C\C(=O)OC`, the max response in the test on CRL-7250 is -5.33%. Moreover, in the test on HEK293, the compound was called inactive.

As for `Cc1sccc1Br`, the figures for the max response in the test on CRL-7250 and in the test with HEK293 were -9.55% and -4.49%, respectively.

Regarding `Nc1ccc([N+](=O)[O-])c(C(F)(F)F)c1`, the values for the max response in the test on CRL-7250 and with HEK293 were 1.39% and 4.93%, respectively.

As for `CC(C)NCCCC1(C(N)=O)c2ccccc2-c2ccccc21`, in the test on CRL-7250, the outcome was inactive.

Turning to `Nc1c(I)cc(I)c(C(=O)N(CCC(=O)O)c2ccccc2)c1I`, the max response is 1.19% in the test with CRL-7250 and -0.316% in the test with HEK293.

For the compound `COC(=O)/C=C(/C)N`, the max response with CRL-7250 was -6.42%. Moreover, the outcome in the test on HEK293 was inactive.

`COc1cc(C(=O)OC(COCCC(C)C)CN2CCOCC2)cc(OC)c1OC` (stereo not drawn): the max response in the test on CRL-7250 was -2.39%. In addition, the call in the test with HEK293 was inactive.

Turning to `COCCOCC(OC)OC`, the values for the max response with CRL-7250 and with HEK293 were -5.92% and -49.7%, respectively.

As for `O=C(c1cc(O)c(O)c(O)c1)c1ccc(O)c(O)c1O`, the max response in the test on CRL-7250 was -19.4%.

In the case of `CCCCC(O)/C=C(C)/C=C/C=C/C(=O)N1CCCC1=O` (stereo not drawn), the max response in the test on CRL-7250 is 0.43%; in the test on HEK293, 1.86%.

For `CCOC(=O)c1ccc(OCCN2C[C@H](O)[C@@H](O)[C@H](O)[C@H]2CO)cc1`, the max response in the test with CRL-7250 is -7.54%; in the test on HEK293, -10.3%.

As to `CCCCCCn1c(=O)c2c(ncn2C)n(C)c1=O`, in the test on CRL-7250, the compound was called inactive. Also, the max response in the test with HEK293 was -1.62%.

With `CC(=O)N(c1onc(C)c1C)S(=O)(=O)c1ccc(N)cc1`, the max response with CRL-7250 was -16.4%; with HEK293, 4.9%.

For `CN(C(=O)C(Cl)Cl)c1ccc(OC(=O)c2ccco2)cc1`, the results for the max response in the test on CRL-7250 and with HEK293 were 4.42% and -3.53%, respectively.

Take `CC(=O)N(CC(=O)N(C)C)c1ccccc1`: the max response is -29.6% in the test on CRL-7250 and -63.5% in the test with HEK293.

Regarding `COCCc1ccc(OCC2CO2)cc1` (stereo not drawn), the values for the max response with CRL-7250 and with HEK293 were 1.12% and 1.88%, respectively.

Consider `CSCC[C@H](NC(=O)[C@H](Cc1c[nH]c2ccccc12)NC(=O)CCNC(=O)OC(C)(C)C)C(=O)N[C@@H](CC(=O)O)C(=O)N[C@@H](Cc1ccccc1)C(N)=O`, for which the max response in the test on CRL-7250 was 0.728%; with HEK293 it was 0.664%.
